Rows were chosen to be rich in hits. Some 1.5% of all compounds tested hit in one or more screens of this group.
MCL1-BIM inh: inhibitors of MCL1 binding to BIM-BH3, primary screen, biochemical, fluorescence polarization; 0.68% of 320,000 active; GST-MCL1 / FITC-Bim-BH3 fluorescence polarization; inhibition, % at 10.9 µM; Induced myeloid leukemia cell differentiation protein Mcl-1 (Homo sapiens), Q07820;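 active = inhibition above the mean inhibition of all tested compounds plus 3 SD, set per campaign, cut at about 40% in these data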;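 also: 0% = DMSO wells and 100% = unlabeled Bim-BH3 peptide control; higher means more loss of mP so more displacement of Bim peptide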
EBV gp42 block: Epstein-Barr virus gp42 inhibitors, primary screen, biochemical, uHTS, fluorescence polarization; Glycoprotein 42 (Epstein-Barr virus (strain AG876)), Q1HVG2; Fluorescence polarization binding assay, mP read-out; inhibition, % (tested at 21.74 µM); 0.42% of 220,000 active; in the data active = inhibition above about 50%
MEX-5 binding: MEX-5 zinc finger RNA-binding disruptors – biochemical, C. elegans, fluorescence polarization, MLPCN library, primary screen | Zinc finger protein mex-5 (Caenorhabditis elegans), Q9XUB2 | MEX-5/FITC-TCR2 RNA binding; hits give low values | activity score (negative = inhibition of binding), % at 10 µM | 0.38% of 300,000 active;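 active = inhibition past about -25% in most replicates, and total fluorescence under double the plate's negative control median, limit read from the data; inconclusive = replicates evenly split on the limit, or fluorescence at least double controls; inactive = too little inhibition in most replicates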;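 also: 0% = DMSO and -100% = 5 µM competing unlabeled TCR2 RNA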
E coli Lon inh: inhibitors of E. coli Lon protease, primary screen, biochemical, fluorescence polarization | AID 602123, 2011 | 0.42% of 360,000 active | purified E. coli Lon protease | P0A9M0 | inhibition, % at 7.94 µM; in the data active = inhibition above about 13%, passing the limit was not always enough;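 also: 0% = enzyme with probe and DMSO and 100% = no enzyme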
Target sequence (P0A9M0 whole entry, looked up): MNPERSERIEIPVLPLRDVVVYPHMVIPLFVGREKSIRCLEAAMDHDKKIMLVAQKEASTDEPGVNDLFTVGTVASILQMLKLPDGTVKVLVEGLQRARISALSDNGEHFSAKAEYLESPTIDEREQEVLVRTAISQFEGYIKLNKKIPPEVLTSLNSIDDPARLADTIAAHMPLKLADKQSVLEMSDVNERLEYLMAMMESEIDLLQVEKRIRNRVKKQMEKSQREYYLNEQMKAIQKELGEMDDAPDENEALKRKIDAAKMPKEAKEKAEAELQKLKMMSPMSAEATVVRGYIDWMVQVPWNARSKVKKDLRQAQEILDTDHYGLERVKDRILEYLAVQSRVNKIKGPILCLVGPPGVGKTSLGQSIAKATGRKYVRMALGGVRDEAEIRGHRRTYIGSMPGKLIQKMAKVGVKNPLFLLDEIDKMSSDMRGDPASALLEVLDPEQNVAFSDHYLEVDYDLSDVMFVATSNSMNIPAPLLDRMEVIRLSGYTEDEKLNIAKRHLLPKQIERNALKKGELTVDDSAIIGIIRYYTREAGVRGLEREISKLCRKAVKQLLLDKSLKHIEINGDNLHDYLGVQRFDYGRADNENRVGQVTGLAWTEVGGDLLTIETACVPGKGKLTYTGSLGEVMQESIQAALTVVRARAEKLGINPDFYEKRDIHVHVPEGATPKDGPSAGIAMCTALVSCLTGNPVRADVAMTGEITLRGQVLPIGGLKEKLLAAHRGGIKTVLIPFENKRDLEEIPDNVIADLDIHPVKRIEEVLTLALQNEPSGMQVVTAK
BCLXL inh: inhibitors of human Bcl-xL, primary screen, biochemical, fluorescence polarization, HTS; 0.7% of 320,000 active; GST-Bcl-xL / FITC-Bim BH3 peptide fluorescence polarization; Bcl-2-like protein 1 (Homo sapiens), Q07817; inhibition, % at 10.9 µM;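 active = inhibition above the mean of all tested compounds plus 3 SD, cutoff set per campaign, cut at about 30% in these data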;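 also: 0% = DMSO wells and 100% = unlabeled Bim-BH3 peptide competitor; inhibitors lower millipolarization by displacing the labeled peptide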
GLD-1 TGE inh: GLD-1/TGE RNA complex disruptors, primary screen, biochemical, fluorescence polarization | Female germline-specific tumor suppressor gld-1 (Caenorhabditis elegans), Q17339 | 0.44% of 320,000 active | inhibition, % at 5.96 µM | purified GLD-1 + fluorescein TGE RNA;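 active = percent inhibition above a per-plate cutoff, the plate mean of test compounds plus 3 SD, cut at about 30% in these data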;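 also: 0% = DMSO wells with GLD-1 and probe and 100% = wells lacking GLD-1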
E coli Lon conf: E. coli Lon protease inhibitor retest, confirmation, biochemical, fluorescence polarization | shares compounds with E coli Lon inh | purified E. coli Lon | inhibition, % at 7.94 µM | 31% of 1,400 active; in the data active = inhibition above about 16%;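 also: 0% = enzyme with probe and DMSO and 100% = no enzyme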
The depositor's hits bear a star; u = inconclusive; x = no result given.

SMILES	MCL1-BIM inh	EBV gp42 block	MEX-5 binding	E coli Lon inh	BCLXL inh	GLD-1 TGE inh	E coli Lon conf
NNC(=O)CNC(=O)c1ccccc1F	2.8	0.2	-2.1	53.2*	2.0	5.0	-4.1
CC(=O)Nc1ccc(S(=O)(=O)NCc2ccc3[nH]c(C)cc3c2)cc1	11.0	-9.7	-0.3	19.4*	8.8	9.4	7.3
O=C1ON=C(c2ccccc2)/C1=C/c1cccnc1	x	7.5	x	17.4*	x	x	3.3
CN(C)C=Nc1nonc1-c1ccccc1	-5.3	-3.6	1.1	-6.4	4.7	-0.2	x
COC(=O)c1ccc(=O)n(Cc2ccc3c(c2)OCO3)c1	-4.4	1.3	-1.4	20.6*	4.1	-3.5	-7.0
CC1(C)Oc2cc3oc(=O)ccc3c3c2C2C1CCC(C)(O3)C2O (configuration not stated)	x	x	x	3.7	x	x	x
CCN1CCN(C(=O)Nc2cc(Cl)ccc2OC)CC1	-1.3	-2.5	1.0	7.1	0.5	-1.0	x
Cn1c(=O)c2c(SCC(=O)N3CCOCC3)nc(-c3ccccc3F)nc2n(C)c1=O	2.4	x	2.4	0.7	1.1	9.4	x
CC(CCc1ccccn1)(CCc1ccccn1)C(=O)c1ccccc1	x	x	x	-13.5	x	x	x
CC(C)c1ccc(/C=N/NC(=O)c2nnn(-c3nonc3N)c2CN(C)C2CCCCC2)cc1	2.2	x	0.7	0.6	6.1	-7.2	x
CC(C)CN(C(=O)CCCSc1nc2ccccc2[nH]1)c1c(N)n(Cc2ccccc2)c(=O)[nH]c1=O	-4.4	x	-11.1	17.9	11.7	22.2	x
CN(C)CCn1c(=O)n(Cc2ccccc2)c(=O)c2c3c(sc21)CCCCC3	10.6	x	0.0	-1.4	6.6	2.9	x
O=C(CN1C(=O)NC2(CCCCC2)C1=O)N1CCN(S(=O)(=O)c2ccc(Cl)s2)CC1	-20.9	x	x	18.8*	-14.6	-4.9	-7.2
Nc1nn(S(=O)(=O)c2ccccc2)cc1-c1ccc([N+](=O)[O-])cc1	6.9	6.4	1.3	-2.4	6.1	1.4	x
COc1cc(NCCCCC(C)N)c2nccc(C)c2c1 (configuration not stated)	x	x	x	3.0	x	x	x
CCn1c(SCC(=O)Nc2cc(C)on2)nnc1-c1ccco1	-2.4	-4.3	-1.4	1.5	2.6	-0.8	x
CC(=O)N1CCN(S(=O)(=O)c2cccc(C(=O)NC3CC3)c2)CC1	-10.1	x	x	3.2	-0.3	-0.4	x
CCCCn1c(SCC(=O)Nc2cc(C)on2)nnc1-c1ccco1	-2.6	-4.2	1.4	14.2*	2.7	-3.4	-2.7
C(=Cc1cnc2ccccc2n1)c1ccc2c(c1)OCO2	x	x	x	96.0*	x	x	-16.8
O=C(NCCCN1CCCC1)Nc1ccccc1[N+](=O)[O-]	7.9	x	-1.2	16.4*	0.8	-3.0	9.1
C[C@H](CO)N1C[C@H](C)[C@H](CN(C)C(=O)Nc2cccc(F)c2)Oc2cc(C#CC3(O)CCCC3)ccc2S1(=O)=O	x	x	x	12.5*	x	x	-2.4
CCOc1ccc(OCCNCc2ccc(OC(C)C(=O)N(C)C)c(OCC)c2)cc1 (configuration not stated)	-0.6	x	-2.5	-10.8	-0.4	-7.9	x
Cc1ccc(NS(=O)(=O)c2ccc(NC(=O)c3ccccc3C(=O)O)cc2)cc1C	2.4	x	0.9	-3.9	6.6	2.2	x
COC(=O)C(C)NC(=O)C1CCCN1C(=O)CNC(=O)OCc1ccccc1 (configuration not stated)	2.6	x	2.6	1.6	-3.5	-4.5	x
CC1(C(=O)NS(=O)(=O)C2CC2)CCN(C(=O)c2ccc3ccccc3n2)C1 (configuration not stated)	x	x	x	-2.2	x	x	x
SMILES	MCL1-BIM inh	EBV gp42 block	MEX-5 binding	E coli Lon inh	BCLXL inh	GLD-1 TGE inh	E coli Lon conf
O=C(c1ccccc1)c1ccc(C(=O)N2CCN(c3ccccc3Cl)CC2)cc1	6.1	x	x	18.1*	3.7	3.8	4.9
COc1ccc(S(=O)(=O)N2CCC(C(=O)Nc3cc(Cl)ccc3N3CCOCC3)CC2)cc1OC	-10.1	x	1.1	11.0	-4.6	-0.3	x
O=c1c2ccccc2sn1-c1nccs1	x	-9.6	1.4	22.3*	x	x	19.7*
C=CC[C@H](CC(=O)N(CCO)Cc1ccccc1)C(=O)N[C@@H](COC(=O)[C@@H](CC=C)CC(=O)OC(C)(C)C)Cc1c[nH]c2ccccc12	x	x	x	21.0*	x	2.3	7.7
Cc1ncc(C(O)c2ccccc2)n1Cc1ccccc1 (configuration not stated)	x	x	x	-1.0	x	x	x
N#Cc1ccsc1NC(=O)CSc1nncs1	x	x	x	27.9*	x	71.0*	31.4*
ON(CCc1ccccn1)CCc1ccccn1	x	x	x	37.6*	x	x	25.1*
O=C(N/N=C/c1ccc(OC(=O)c2ccco2)cc1)c1ccc[n+]([O-])c1	-2.5	x	-0.1	8.1	-4.0	1.1	x
Cc1noc(C)c1S(=O)(=O)N(C)C[C@@H]1OCc2cnnn2CCCC(=O)N([C@@H](C)CO)C[C@H]1C	x	x	x	14.6*	x	x	-10.1
CCC(c1nnc(SC(C)C(=O)NC2CC2)n1-c1ccc(OC)cc1)N(C)C (configuration not stated)	3.7	x	x	18.9*	5.0	0.6	3.6
O=C(c1ccccc1NS(=O)(=O)c1cccs1)N1CCCC1	-2.6	-4.0	2.3	19.9*	5.9	6.0	-5.0
COC(=O)C1=C(C)NC(=S)N(C(C)=O)C1c1ccccc1 (configuration not stated)	8.9	-20.4	-0.2	17.5*	-1.2	-2.1	20.5*
COC(=O)c1nn(-c2cccc(C(F)(F)F)c2)ccc1=O	1.8	x	2.3	19.5*	5.3	9.1	-8.8
COC(=O)C1=C(C(=O)OC)C2C(C)=CC(C)=CN2C(C(=O)OC)=C1C(=O)OC (configuration not stated)	24.4	0.3	-6.9	20.3*	22.8	13.7	13.4
Cc1cc[n+](-c2[nH]c(=O)sc2/C=N/N=C(\[O-])c2ccccc2)cc1C	x	136.8*	u	67.8*	x	x	125.5*
Cc1cc2cc3c(=O)[nH]c(=O)cc-3n(CC(O)C(O)C(O)CO)c2cc1C (configuration not stated)	x	x	x	87.4*	x	x	90.5*
O=C(NCc1ccc2[nH]c3c(c2c1)CCCC3)c1ccc(S(=O)(=O)N2CCOCC2)cc1	-3.7	6.7	2.2	2.1	3.1	5.4	x
CNC(=O)c1ccsc1NC(=O)CS(=O)(=O)c1ccccc1	-2.3	x	0.6	-4.8	4.2	5.5	x
Cc1cc2cc(CNC(=O)c3ccc(S(=O)(=O)N(C)C)cc3)ccc2n1C	10.5	-6.1	-3.9	25.9*	9.6	14.2	6.2
N#CC1=C2N=C(N)c3ccccc3N2C2=C(C(=O)CCC2)C1c1ccccc1F (configuration not stated)	20.6	26.3	-0.2	71.2*	23.8	13.5	3.8

Bioassay records from PubChem.
